# Compounds without any hit were thinned out: in the full panel of roughly 79,000, 15% have a hit. A number with no mark means an inactive call. Active and inactive are the calls of the source. No stated cut-off is given here; in the data, active means growth inhibition above about 70%; inactive means the rest.
# Columns and labels:
# [1] = NCI Yeast Anticancer Drug Screen. Data for the wt1 strain (AID 149);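 further: 0% = growth of vehicle-treated wt1 cultures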; details: S. cerevisiae wt1 strain (SPY 50644) growth inhibition, stronger effect = higher value
# How it was run: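 Growth inhibition read against vehicle controls after compound exposure of the wt1 yeast strain.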
# [2] = NCI Yeast Anticancer Drug Screen. Data for the mgt1 strain (AID 153); details: S. cerevisiae mgt1 mutant growth inhibition, stronger effect = higher value
# How it was run: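 In the mgt1 strain, test compounds were added and growth inhibition was determined relative to vehicle-treated controls.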
# [3] = NCI Yeast Anticancer Drug Screen. Data for the rad50 strain (AID 155);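 further: 0% = growth of vehicle-only cultures of the same strain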; details: S. cerevisiae rad50 strain growth inhibition, stronger effect = higher value
# How it was run: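 Readout: growth inhibition relative to vehicle-treated cultures. Compound exposure was carried out in a genetically defined yeast strain deficient in DNA damage repair.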
# [4] = NCI Yeast Anticancer Drug Screen. Data for the mec2-1 strain (AID 157); details: S. cerevisiae mec2-1 strain, stronger effect = higher value
# How it was run: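 Each compound was tested on mec2-1 yeast, a strain altered in DNA damage repair or cell cycle control. Growth inhibition is reported relative to vehicle.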
# [5] = NCI Yeast Anticancer Drug Screen. Data for the rad14 strain (AID 159);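 further: 0% = growth of vehicle-treated control cultures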; details: S. cerevisiae rad14 strain growth inhibition, stronger effect = higher value
# How it was run: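 Growth inhibition vs vehicle controls; genetically altered yeast strain (DNA damage repair defect) treated with test compounds.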
# [6] = NCI Yeast Anticancer Drug Screen. Data for the sgs1 mgt1 strain (AID 161);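 further: 0% = growth of cultures given vehicle only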; details: S. cerevisiae sgs1 mgt1 strain, stronger effect = higher value
# How it was run: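 Test agents were incubated with a DNA-repair-mutant yeast strain. Growth was then read and compared against vehicle-treated controls.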
# [7] = NCI Yeast Anticancer Drug Screen. Data for the cln2 rad14 strain (AID 165);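 further: 0% = growth equal to vehicle treated cultures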; details: S. cerevisiae cln2 rad14 strain, stronger effect = higher value
# How it was run: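 Test compounds were added to cln2 rad14 yeast cultures; inhibition of growth was then determined by comparison with vehicle treatment.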
# [8] = NCI Yeast Anticancer Drug Screen. Data for the bub3 strain (AID 167); details: S. cerevisiae bub3 mutant strain, stronger effect = higher value
# How it was run: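 Readout: yeast growth inhibition, expressed relative to vehicle-only wells. The test organism is a mutant strain from a panel with lesions in DNA repair or checkpoint genes.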
# [9] = NCI Yeast Anticancer Drug Screen. Data for the wt2 strain (AID 169);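 further: 0% = growth of vehicle-treated yeast cultures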; details: S. cerevisiae wt2 strain growth inhibition, stronger effect = higher value
# How it was run: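 The panel's yeast strains carry defined changes in DNA repair or cell cycle genes. Each strain is grown with compound, and growth loss is scored relative to vehicle.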
# [10] = NCI Yeast Anticancer Drug Screen. Data for the mlh1 strain (AID 171);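 further: 0% = growth of vehicle-treated control cultures of the same strain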; details: S. cerevisiae mlh1 strain growth inhibition, stronger effect = higher value
# How it was run: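 Inhibition values reflect reduced yeast growth in the presence of compound, referenced to vehicle controls, using a strain chosen for its alteration in DNA repair or cell cycle control.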
# [11] = NCI Yeast Anticancer Drug Screen. Data for the sgs1 strain (AID 173);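 further: 0% = growth of vehicle-only control cultures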; details: S. cerevisiae sgs1 mutant, stronger effect = higher value
# How it was run: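 Vehicle-treated cultures served as reference for growth inhibition of a yeast strain altered in DNA damage repair or cell cycle control after compound exposure.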
# [12] = NCI Yeast Anticancer Drug Screen. Data for the mlh1 rad18 strain (AID 175); details: S. cerevisiae mlh1 rad18 strain growth inhibition, stronger effect = higher value
# How it was run: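 Inhibition values reflect reduced growth of mutant yeast versus vehicle-treated controls following compound exposure; the mutations affect DNA damage repair.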
# [13] = NCI Yeast Anticancer Drug Screen. Data for the rad18 strain (AID 177); details: S. cerevisiae rad18 mutant growth inhibition, stronger effect = higher value
# How it was run: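 Steps: expose repair-mutant yeast to compound; measure growth; express as inhibition relative to vehicle control.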
# [14] = at 5.0 µM (retest, dose inferred, filed as 0.5)
# [15] = at 50.0 µM (retest, dose inferred, filed as 5.0)
structure (smiles),measurement,setting,value
O=[N+]([O-])c1ccc(C(c2c[nH]c3ccccc23)c2c[nH]c3ccccc23)cc1,growth inhibition,[1]; at 1.2 µM,12%
same,growth inhibition,[1]; at 3.7 µM,97% (active)
same,growth inhibition,[1]; at 11.0 µM,96% (active)
same,growth inhibition,[1]; at 33.0 µM,92% (active)
same,growth inhibition,[1]; at 100.0 µM,89% (active)
same,growth inhibition,[2]; at 1.2 µM,18%
same,growth inhibition,[2]; at 3.7 µM,99% (active)
same,growth inhibition,[2]; at 11.0 µM,97% (active)
same,growth inhibition,[2]; at 33.0 µM,94% (active)
same,growth inhibition,[2]; at 100.0 µM,87% (active)
same,growth inhibition,[3]; at 1.2 µM,84% (active)
same,growth inhibition,[3]; at 3.7 µM,85% (active)
same,growth inhibition,[3]; [14],79% (active)
same,growth inhibition,[3]; at 11.0 µM,94% (active)
same,growth inhibition,[3]; at 33.0 µM,89% (active)
same,growth inhibition,[3]; [15],89% (active)
same,growth inhibition,[3]; at 50.0 µM,93.2% (active)
same,growth inhibition,[3]; at 100.0 µM,79% (active)
same,growth inhibition,[4]; at 1.2 µM,22%
same,growth inhibition,[4]; at 3.7 µM,99% (active)
same,growth inhibition,[4]; [14],10%
same,growth inhibition,[4]; at 11.0 µM,97% (active)
same,growth inhibition,[4]; at 33.0 µM,94% (active)
same,growth inhibition,[4]; [15],95% (active)
same,growth inhibition,[4]; at 50.0 µM,93.8% (active)
same,growth inhibition,[4]; at 100.0 µM,88% (active)
same,growth inhibition,[5]; at 1.2 µM,25%
same,growth inhibition,[5]; at 3.7 µM,98% (active)
same,growth inhibition,[5]; at 11.0 µM,97% (active)
same,growth inhibition,[5]; at 33.0 µM,93% (active)
same,growth inhibition,[5]; at 100.0 µM,84% (active)
same,growth inhibition,[6]; [14],82% (active)
same,growth inhibition,[6]; [15],95% (active)
same,growth inhibition,[6]; at 50.0 µM,92.9% (active)
same,growth inhibition,[7]; [14],14%
same,growth inhibition,[7]; [15],93% (active)
same,growth inhibition,[7]; at 50.0 µM,88.1% (active)
same,growth inhibition,[8]; at 1.2 µM,24%
same,growth inhibition,[8]; at 3.7 µM,98% (active)
same,growth inhibition,[8]; [14],45%
same,growth inhibition,[8]; at 11.0 µM,96% (active)
same,growth inhibition,[8]; at 33.0 µM,93% (active)
same,growth inhibition,[8]; [15],96% (active)
same,growth inhibition,[8]; at 50.0 µM,94.3% (active)
same,growth inhibition,[8]; at 100.0 µM,86% (active)
same,growth inhibition,[9]; at 1.2 µM,9%
same,growth inhibition,[9]; at 3.7 µM,98% (active)
same,growth inhibition,[9]; at 11.0 µM,97% (active)
same,growth inhibition,[9]; at 33.0 µM,94% (active)
same,growth inhibition,[9]; at 100.0 µM,88% (active)
same,growth inhibition,[10]; at 1.2 µM,33%
same,growth inhibition,[10]; at 3.7 µM,98% (active)
same,growth inhibition,[10]; at 11.0 µM,97% (active)
same,growth inhibition,[10]; at 33.0 µM,94% (active)
same,growth inhibition,[10]; at 100.0 µM,90% (active)
same,growth inhibition,[11]; at 1.2 µM,33%
same,growth inhibition,[11]; at 3.7 µM,98% (active)
same,growth inhibition,[11]; at 11.0 µM,97% (active)
same,growth inhibition,[11]; at 33.0 µM,95% (active)
same,growth inhibition,[11]; at 100.0 µM,88% (active)
same,growth inhibition,[12]; [14],93% (active)
same,growth inhibition,[12]; [15],92% (active)
same,growth inhibition,[12]; at 50.0 µM,93% (active)
same,growth inhibition,[13]; at 1.2 µM,66%
same,growth inhibition,[13]; at 3.7 µM,98% (active)
same,growth inhibition,[13]; at 11.0 µM,96% (active)
same,growth inhibition,[13]; at 33.0 µM,92% (active)
same,growth inhibition,[13]; at 100.0 µM,86% (active)

# Reference: PubChem BioAssay (NCI)
